“And” between values parts separate entries of the source, which are not always exact repeats. Equal entries are not always repeated. Inconclusive results are not listed. The source made the active and inactive calls. Calls follow the shape of the dose curve; as a rule, active = well fitted cell-killing curve with a large enough effect; inconclusive = small, poorly fitted or top-dose-only effect, or effect the other way; inactive = no such curve, though single readings can be large or run the other way.
experiment: qHTS of pediatric cancer cell lines to identify multiple opportunities for drug repurposing: Confirmatory screen for Saos-2 cells (AID 1347127); conditions: Saos-2 osteosarcoma cell viability; series mostly up to 45.9 µM; activity change, negative = cytotoxic: at the top concentration; also: nearly all actives have a fitted effect of over 60% in size
Excerpt: Drug repurposing or repositioning has been offered as a strategy for drug development in oncology programs. This approach has special potential for childhood cancers and other rare or orphan diseases, where the expected return on new drug development has been a disincentive to pharmaceuticals.
In this project we exploit the poly-pharmacology of drugs to discover new indications via phenotypic screening of a panel of 19 well-characterized cell lines derived from solid tumors seen in children and adolescents. The goal is to identify approved drugs with previously unrecognized anticancer properties that has the potential to reveal new mechanisms and biological processes involved in carcinogenesis or drug resistance. We employed a titration-based paradigm (quantitative high-throughput screening or qHTS), where all compounds were tested at multiple concentrations for their effect on cell viability. Concentration-response curves (CRCs) were derived directly from the primary screen, and both potency and efficacy values were used to identify compounds with robust bioactivity profiles. We screened the NIH Chemical Genomics Center (NCGC) Pharmaceutical Collection (NPC) and Mechanism Interrogation Plate (MIPE) small molecule collections of approved and investigational compounds against these cell lines; and measured metabolically active cells after 48 hours of compound treatment as a proxy for cell viability.
Assay Submitter: Nathalia J. Martinez, National Center for Advancing Translational Sciences, National Institutes of Health, Rockville, MD, USA; email: natalia.martinez@nih.gov
[1] Shen, M et al. Quantitative high-throughput phenotypic screening of pediatric cancer cell lines identifies multiple opportunities for drug repurposing. Oncotarget 2017 Dec 19;9(4):4758-4772. PMID 29435139.
The cells were obtained from University of North Carolina (UNC), Pediatric Preclinical Testing Program (PPT), and Coriell Institute (CI).
qHTS cell viability assay:
Cells were assayed in growth media at a density of 500-1,000 cells/well. Five microliters of cells were dispensed into 1,536-well, white, solid-bottom, TC-treated plates (Greiner Bio One) using a multidrop dispenser and incubated at 37 degrees C, 5% CO2, under a humidified atmosphere for 5 hours. Twenty-three nanoliters of compounds and controls (neutral control DMSO or positive control bortezomib at final concentration of 2.3 µM) were subsequently transferred by Kalypsys pintool. For primary screens, the MIPE collection was tested at 11-point dilutions (final concentrations range from 0.78 nM to 46 µM) and the NPC collection at 8-point dilutions (final concentrations range from 0.59 nM to 46 µM). Compounds tested in follow-up screens were assayed at 11-point dilutions. Cells were incubated for 48 hours, followed by addition of 3 µL of CellTiter-Glo (Promega). After a 15 min incubation at room temperature, samples were analyzed for luminescence intensity using a ViewLux High-throughput CCD imager equipped with clear filters.
Potency is read from the fitted curve at half-maximal effect.

SMILES	Potency	outcome	activity change, negative = cytotoxic
CC(C)C[C@H](NC(=O)[C@H](Cc1ccccc1)NC(=O)c1cnccn1)B(O)O	0.208 µM (active)		
Nc1ncn([C@H]2C[C@H](O)[C@@H](CO)O2)c(=O)n1		inactive	
Nc1nc(OCc2ccccc2)c2[nH]cnc2n1			-7% (inactive)
CCOc1cc(CC(=O)N[C@@H](CC(C)C)c2ccccc2N2CCCCC2)ccc1C(=O)O			4.77% (inactive)
Nc1nc(Cl)nc2c1ncn2[C@H]1C[C@H](O)[C@@H](CO)O1			-25.4% (inactive)
Cc1ccc(NC(=O)c2ccc(CN3CCN(C)CC3)cc2)cc1Nc1nccc(-c2cccnc2)n1			14.7% (inactive)
CC[C@]1(O)C[C@H]2CN(CCc3c([nH]c4ccccc34)[C@@](C(=O)OC)(c3cc4c(cc3OC)N(C=O)[C@H]3[C@@](O)(C(=O)OC)[C@H](OC(C)=O)[C@]5(CC)C=CCN6CC[C@]43[C@@H]65)C2)C1	8.3 nM (active) and 165 nM (active)		
CC1(C)C(=O)N(CCN2CCC(C(=O)c3ccc(F)cc3)CC2)c2ccccc21			-25.6% (inactive)
Clc1ccc(C(Cn2ccnc2)OCc2ccsc2Cl)c(Cl)c1 (stereo unspecified)	10.4 µM (active)		
CC(=O)O[C@H]1C(=O)[C@@]2(C)C([C@H](OC(=O)c3ccccc3)[C@]3(O)C[C@H](OC(=O)[C@H](O)[C@@H](NC(=O)c4ccccc4)c4ccccc4)C(C)=C1C3(C)C)[C@]1(OC(C)=O)CO[C@@H]1C[C@@H]2O (stereo partly specified)	0.0233 µM (active)		
CN(C)c1ccc2nc3ccc(=[N+](C)C)cc-3sc2c1	1.17 µM (active)		
CC(S)C(=O)NCC(=O)O (stereo unspecified)			17.2% (inactive)
O=C(CCc1ccc(O)cc1)c1c(O)cc(O)cc1O			7.95% (inactive)
CCN(CCO)CCCC(C)Nc1ccnc2cc(Cl)ccc12 (stereo unspecified)			19.3% (inactive)
COc1cc(C(C)=O)ccc1OCCCN1CCC(c2noc3cc(F)ccc23)CC1			3.5% (inactive)
Cc1nc(Nc2ncc(C(=O)Nc3c(C)cccc3Cl)s2)cc(N2CCN(CCO)CC2)n1			15% (inactive)
CCCOc1ccc2nc(NC(=O)OC)[nH]c2c1	0.827 µM (active)		
CCN(CC)CCOc1ccc(Nc2ncc3cc(-c4c(Cl)cccc4Cl)c(=O)n(C)c3n2)cc1	1.47 µM (active)		
O=C1c2c(O)cc(O)cc2OC(c2ccc(O)c(O)c2)C1O (stereo unspecified)			17.5% (inactive)
O=C(NCC1CCCCN1)c1cc(OCC(F)(F)F)ccc1OCC(F)(F)F (stereo unspecified)			-13% (inactive)
Nc1ccn([C@@H]2O[C@H](CO)[C@@H](O)C2O)c(=O)n1 (stereo partly specified)		inactive	
CN(C)c1ccc(O)c2c1C[C@H]1C[C@H]3[C@H](N(C)C)C(=O)C(C(N)=O)=C(O)[C@@]3(O)C(=O)C1=C2O		inactive	
CCN(CC)C(=S)SSC(=S)N(CC)CC	16.5 µM (active)		
CCCCc1ccc2nc(NC(=O)OC)[nH]c2c1	0.233 µM (active)		
C[C@]12CCC(=O)C=C1CC[C@@H]1[C@H]2[C@@H](O)C[C@@]2(C)[C@H]1CC[C@]2(O)C(=O)CO			1.43% (inactive)
Cc1c(C(=O)NN2CCCCC2)nn(-c2ccc(Cl)cc2Cl)c1-c1ccc(Cl)cc1	20.8 µM (active)		
